Laboratory results as given in PubChem BioAssay (NCATS).
Records with an inconclusive call do not appear. Where a call stands in place of a potency, no number is given. A number with no mark means an inactive call. Active and inactive are the calls of the source. The call rests on the fitted dose curve; in most records, active means well fitted inhibition curve with a large enough effect; inconclusive means small, poorly fitted or top-dose-only effect; inactive means flat fitted curve, though single readings scatter.

Key:
[1] = target: Glutathione peroxidase 1 (Homo sapiens) (UniProt P07203); assay: Primary qHTS Assay for Inhibitors of Recombinant Selenoprotein Glutathione Peroxidase 1 (GPX1) (AID 1845191); details: recombinant GPX1, GR-coupled NADPH fluorescence, 15 min; series mostly up to 48.8 µM
Outline: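 GR-coupled readout: NADPH consumption tracked by fluorescence, ex 340/em 450 nm, at t=0 and after 15 min at RT. Final mix 10 nM GPX1, 1 mM GSH, 0.5 mM CHP, 0.5 mM NADPH, 100 nM GR, 0.01% BSA, following 30 min enzyme–compound preincubation.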

[2] = target: Phospholipid hydroperoxide glutathione peroxidase GPX4 (Homo sapiens) (UniProt P36969); assay: Primary qHTS Assay for Inhibitors of Recombinant Selenoprotein Glutathione Peroxidase 4 (GPX4) (AID 1845192); details: recombinant GPX4, GR-coupled NADPH fluorescence, 15 min; series mostly up to 50 µM
Outline: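 Steps: GPX4 plus compound, 30 min RT; add GR/GSH/NADPH master mix; start with cumene hydroperoxide; read 340/450 nm fluorescence at 0 and 15 min. Finals were 200 nM GPX4, 1 mM GSH, 0.5 mM CHP, 0.5 mM NADPH, 100 nM GR.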
Further: nearly all actives have a fitted effect of over 65% in size.
Potency means the concentration at half of the fitted maximal effect.

Phospholipid hydroperoxide glutathione peroxidase GPX4 (Homo sapiens), sequence (P36969 whole entry, looked up): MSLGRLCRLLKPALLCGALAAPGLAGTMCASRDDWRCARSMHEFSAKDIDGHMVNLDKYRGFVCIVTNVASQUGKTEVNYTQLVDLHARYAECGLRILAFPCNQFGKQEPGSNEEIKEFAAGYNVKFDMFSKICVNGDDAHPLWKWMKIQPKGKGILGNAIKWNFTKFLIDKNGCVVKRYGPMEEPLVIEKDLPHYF
Glutathione peroxidase 1 (Homo sapiens), sequence (P07203 whole entry, looked up): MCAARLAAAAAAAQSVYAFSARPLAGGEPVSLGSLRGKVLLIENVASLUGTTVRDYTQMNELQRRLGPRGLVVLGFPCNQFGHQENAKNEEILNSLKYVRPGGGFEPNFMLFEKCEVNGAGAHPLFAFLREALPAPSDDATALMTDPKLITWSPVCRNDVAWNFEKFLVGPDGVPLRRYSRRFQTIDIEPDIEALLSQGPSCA

| Structure (SMILES) | Potency [1] | Potency [2] | outcome [1] | outcome [2] |
| --- | --- | --- | --- | --- |
| CC(=O)OCC(=O)[C@@]1(O)[C@H](C)C[C@H]2[C@@H]3C[C@H](F)C4=CC(=O)C=C[C@]4(C)[C@@]3(F)[C@@H](O)C[C@@]21C | inactive | inactive | – | – |
| [2H]C([2H])([2H])C(CCC[C@@H](C)[C@H]1CC[C@H]2/C(=C/C=C3\C[C@@H](O)C[C@H](O)C3=C)CCC[C@]12C)C([2H])([2H])[2H] | inactive | 14.1 µM (active) | – | – |
| C=Cc1c(C)c2cc3nc(c(CC(=O)N[C@@H](CC(=O)O)C(=O)O)c4nc(cc5[nH]c(cc1[nH]2)c(C)c5CC)C(C)=C4C(=O)O)[C@@H](CCC(=O)O)[C@@H]3C | inactive | inactive | – | – |
| OB1OCc2cc(F)ccc21 | inactive | inactive | – | – |
| CCC(CN)CC(C)CNCC(O)CNCC(CC)CC(CC)CN (configuration not stated) | inactive | inactive | – | – |
| CCC1(C)OC(=O)N(C)C1=O (configuration not stated) | inactive | inactive | – | – |
| CCCCCCCCCCCC(=O)OCN1C(=O)CCc2ccc(OCCCCN3CCN(c4cccc(Cl)c4Cl)CC3)cc21 | inactive | inactive | – | – |
| CCC(c1ccccc1)c1c(O)c2ccccc2oc1=O (configuration not stated) | inactive | inactive | – | – |
| [Mn].[O]=[Mn][OH].[O]=[Mn][OH] | inactive | inactive | – | – |
| CO[C@@H]1[C@@H](O[C@@H]2O[C@H](C)[C@@H](O[C@H]3C[C@@](C)(O)[C@H](O)[C@H](C)O3)[C@H](N(C)C)[C@H]2O)[C@@H](CC=O)C[C@@H](C)[C@@H](O[C@H]2CC[C@H](N(C)C)[C@@H](C)O2)/C=C/C=C/C[C@H](C)OC(=O)C[C@H]1O | inactive | inactive | – | – |
| CC(=O)OCC1=C(C(=O)O)N2C(=O)[C@@H](NC(=O)[C@H](N)c3ccccc3)[C@H]2SC1 | 10.1 µM (active) | 15.8 µM (active) | – | – |
| CCCCC[C@@H](O)CC[C@H]1[C@@H]2Cc3cccc(OCC(=O)O)c3C[C@@H]2C[C@@H]1O | inactive | inactive | – | – |
| Cc1oc(=O)oc1COC(=O)N1CC[C@@H](N2CC/C(=C\C3=C(C(=O)O)N4C(=O)[C@@H](NC(=O)/C(=N/O)c5nsc(N)n5)[C@H]4SC3)C2=O)C1 | 7.18 µM (active) | 10 µM (active) | – | – |
| O=C(O)C[C@@H]1CC[C@H](NC(=O)Cc2cccs2)B(O)O1 | inactive | inactive | – | – |
| O=C(O)C(O)[C@H](O)[C@H](O)[C@H](O)[C@H](O)CO (some centres not stated) | inactive | inactive | – | – |
| [2H]N[C@@H](Cc1ccccc1)C(=O)N1CCC[C@H]1C(=O)N[C@@H](CCCNC(=N)N)C(=O)N1CCC[C@H]1C(=O)NCC(=O)NCC(=O)NCC(=O)NCC(=O)N[C@@H](CC(N)=O)C(=O)NCC(=O)N[C@@H](CC(=O)O)C(=O)N[C@@H](Cc1ccccc1)C(=O)N[C@@H](CCC(=O)O)C(=O)N[C@@H](CCC(=O)O)C(=O)N[C@H](C(=O)N1CCC[C@H]1C(=O)N[C@@H](CCC(=O)O)C(=O)N[C@@H](CCC(=O)O)C(=O)N[C@@H](Cc1ccc(O)cc1)C(=O)N[C@@H](CC(C)C)C(=O)O)[C@@H](C)CC | – | – | inactive [at 9.52 µM] | inactive [at 9.73 µM] |
| O=[N+]([O-])c1ccc(/C=C/c2cccc(CO)n2)o1 | inactive | inactive | – | – |
| CC1(C)C[C@H]1C(=O)N/C(=C\CCCCSC[C@@H](N)C(=O)O)C(=O)O | inactive | inactive | – | – |
| CCCCCCCCCCCCCCCCCCCCCCCCCCCCO | – | – | inactive [at 0.4 µM] | inactive [at 0.409 µM] |
| CC(C)C(=O)OCC(=O)[C@@]12OC(C3CCCCC3)O[C@@H]1C[C@H]1[C@@H]3CCC4=CC(=O)C=C[C@]4(C)[C@H]3[C@@H](O)C[C@@]12C (some centres not stated) | inactive | inactive | – | – |
| C#C[C@]1(O)CC[C@H]2[C@@H]3CCC4=CC(=O)CC[C@@H]4[C@H]3C(=C)C[C@@]21CC | inactive | inactive | – | – |

| Structure (SMILES) | Potency [1] | Potency [2] | outcome [1] | outcome [2] |
| --- | --- | --- | --- | --- |
| C#C[C@]1(O)CC[C@H]2[C@@H]3CCC4=CC(=O)CCC4[C@H]3CC[C@@]21CC (some centres not stated) | inactive | inactive | – | – |
| CCCCCCCCCCCCOC(=O)CS(=O)(=O)O | inactive | 14.1 µM (active) | – | – |
| O=C(O[C@H]1C[N+]2(CCCOc3ccccc3)CCC1CC2)C(O)(c1cccs1)c1cccs1 | inactive | inactive | – | – |
| Cc1cc(C#N)cc(C)c1Oc1nc(Nc2ccc(C#N)cc2)nc(N)c1Br | inactive | inactive | – | – |
| CN[C@H]1C(=O)N[C@@H]2Cc3ccc(cc3)Oc3cc4cc(c3O[C@@H]3O[C@H](C(=O)O)[C@@H](O)[C@H](O)[C@H]3NC(=O)CCCCCCCCC(C)C)Oc3ccc(cc3Cl)[C@@H](O)[C@@H]3NC(=O)[C@H](NC(=O)[C@@H]4NC(=O)[C@@H](NC2=O)c2cc(cc(O)c2Cl)Oc2cc1ccc2O)c1ccc(O)c(c1)-c1c(O[C@H]2O[C@H](CO)[C@@H](O)[C@H](O)[C@@H]2O)cc(O)cc1[C@@H](C(=O)NCCCN(C)C)NC3=O | inactive | inactive | – | – |
| COc1cc2c(c(OC)c1OC)-c1c(cc3c(c1OC)OCO3)C[C@H](C)[C@@](C)(O)C2 | inactive | inactive | – | – |
| CCCC[C@H](C)C[C@H](O)/C=C/[C@H]1[C@H](O)CC(=O)[C@@H]1CCCC/C=C/C(=O)O | inactive | inactive | – | – |
| OC[C@H]1O[C@H](O[C@H]2[C@H](O)[C@@H](O)[C@H](O)O[C@@H]2CO)[C@H](O)[C@@H](O)[C@@H]1O | inactive | inactive | – | – |
| Cc1oc(-c2ccccc2)nc1CCOc1ccc(CC2C(=O)NOC2=O)cc1 (configuration not stated) | inactive | 14.1 µM (active) | – | – |
| OC[C@H]1OC(O)C[C@@H](O)[C@@H]1O (some centres not stated) | inactive | inactive | – | – |
| CC(C)(C)NCC(O)COc1ccccc1C1CCCC1 (configuration not stated) | inactive | inactive | – | – |
| CN(CCCCCCN(C)C(=O)Oc1ccc[n+](C)c1)C(=O)Oc1ccc[n+](C)c1 | inactive | inactive | – | – |
| CC1CC2C3CCC4=CC(=O)C=CC4(C)C3(F)C(O)CC2(C)C1(O)C(=O)COC(=O)c1cccc(S(=O)(=O)O)c1 (configuration not stated) | inactive | 20 µM (active) | – | – |
| Cc1cc(CC(C)C[Si](C)(O[Si](C)(C)C)O[Si](C)(C)C)c(O)c(-n2nc3ccccc3n2)c1 (configuration not stated) | inactive | inactive | – | – |
| CCC(=O)OCC(=O)[C@]1(OC(=O)CC)[C@H](C)C[C@H]2[C@H]3[C@H]([C@@H](O)C[C@@]21C)[C@@]1(C)C=CC(=O)C=C1C[C@H]3Cl | inactive | inactive | – | – |
| CCCCCCCCCCCCCCCC(=O)OC1CCCn2c1nc(C)c(CCN1CCC(c3noc4cc(F)ccc34)CC1)c2=O (configuration not stated) | inactive | inactive | – | – |
| CCCCC(C)(O)CC=C[C@H]1[C@H](O)CC(=O)[C@H]1CCCCCCC(=O)OC (some centres not stated) | inactive | inactive | – | – |
| C=C1/C(=C/C=C2\CCC[C@]3(C)[C@@H]([C@H](C)CC[C@@H](O)C(C)C)CC[C@@H]23)C[C@@H](O)C[C@@H]1O | inactive | 15.8 µM (active) | – | – |
| CCC(C)C(NC(=O)C(Cc1ccc(O)cc1)NC(=O)C(NC(=O)C(CCCN=C(N)N)NC(=O)C(N)CC(=O)O)C(C)C)C(=O)NC(Cc1cnc[nH]1)C(=O)N1CCCC1C(=O)NC(Cc1ccccc1)C(=O)O (configuration not stated) | inactive | inactive | – | – |
| CC[C@H]1OC(=O)C[C@@H](OC(C)=O)[C@H](C)[C@@H](O[C@@H]2O[C@H](C)[C@@H](O[C@H]3C[C@@](C)(O)[C@@H](OC(=O)CC(C)C)[C@H](C)O3)[C@H](N(C)C)[C@H]2O)[C@@H](CC=O)C[C@@H](C)C(=O)/C=C/C(C)=C/[C@@H]1CO[C@@H]1O[C@H](C)[C@@H](O)[C@@H](OC)[C@H]1OC | inactive | inactive | – | – |
